From PubChem BioAssay AID1490 (National Center for Advancing Translational Sciences (NCATS), 2009)
Among all 310,000 compounds or so, about 11,000 (3.5%) were called active. About 4% were inconclusive and are not listed. Many of the other results were omitted from the sample, so actives are more common in it than they were. Values without a mark were called inactive. The call rests on the fitted dose curve; in most records, active means well fitted inhibition curve with a large enough effect; inconclusive means small, poorly fitted or top-dose-only effect, or another doubt; inactive means no such curve, though single readings can be large or run the other way.
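Further: the enzyme is Sfp with the accession as filed and its product quenches rhodamine fluorescence.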
Potency means the concentration at half of the fitted maximal effect.
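Wherever largest response in the series, negative = inhibition is given: 0% = enzyme reaction without inhibitor and -100% = no enzyme wells.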

Each compound was assayed against 4'-phosphopantetheinyl transferase ffp (Bacillus subtilis) (UniProt Q9F4F7) (assay: qHTS Assay for Inhibitors of Bacillus subtilis Sfp phosphopantetheinyl transferase (PPTase)). Details: Biochemical Sfp PPTase activity.
In short: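 Reaction rates are the 30-min fluorescence difference (ex 525, em 598 nm) in wells containing 15 nM Sfp, 5 uM rhodamine-CoA and 12.5 uM BHQ-2-YbbR at pH 7.6 with 10 mM MgCl2.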
In the case of `Cc1ccc(S(=O)(=O)N2CCC(C(=O)NCC3CCCO3)CC2)cc1` (configuration not stated), the largest response in the series, negative = inhibition is reported as 21.8%. `COc1ccc(-c2n[nH]c3c2CN(C(=O)c2ccc(F)cc2)CC3)cc1` was tested, and the largest response in the series, negative = inhibition was 5.79%. For `Cc1cc(C)nc(NNC2=CC(=O)CC(C)(C)C2)n1`, the Potency was 22.4 µM (active). For `c1ccc(Nc2n[nH]nc2-c2ccccc2)cc1`, the largest response in the series, negative = inhibition was 1.39%. With `O=C(Nc1cc(C(F)(F)F)ccc1Cl)c1cc(C2CC2)on1` the largest response in the series, negative = inhibition was 15.4%. With `O=C(O)c1ccccc1C(=O)Nc1nc(-c2ccccc2)cs1` the largest response in the series, negative = inhibition was 6.83%. For `O=C(Nc1cccc(-c2nc3ccccc3[nH]2)c1)c1ccc(C(=O)Nc2cccc(-c3nc4ccccc4[nH]3)c2)cc1`, the largest response in the series, negative = inhibition was -19.4%. For `COc1cc(C=O)c(Br)cc1OCC(=O)NCc1ccccc1`, the largest response in the series, negative = inhibition was 11.5%. In the case of `CCOC(=O)C1Sc2[nH]c(=O)sc2C(c2ccc(Cl)cc2)C1C(=O)OCC` (configuration not stated), the Potency is reported as 22.4 µM (active). In the case of `CCOC(=O)c1c(NC(=O)Cn2nc(C(F)(F)F)cc2C)sc2c1CCC2`, the largest response in the series, negative = inhibition is reported as -2.66%. Work on `COc1ccc(NS(=O)(=O)c2cccc3nsnc23)cc1Cl` yielded a largest response in the series, negative = inhibition of 13.3%. `COc1ccc(NC(=O)CC(NC(C)c2ccccc2)C(=O)O)cc1` (configuration not stated) showed a largest response in the series, negative = inhibition of -9.65%. `NC(=O)C1CCN(CC(O)CSc2ccc(F)cc2)CC1` (configuration not stated) showed a largest response in the series, negative = inhibition of 0.977%. `Cc1ccc(OCC(=O)Nc2ccc(N3CCN(C(=O)c4ccco4)CC3)cc2)c(C)c1` was tested, and the largest response in the series, negative = inhibition was -9.57%. `CN(CCO)c1ccc(/C=N/Nc2nncc3ccccc23)cc1` showed a largest response in the series, negative = inhibition of 6.72%. With `Clc1ccccc1-c1cc(NCCN2CCOCC2)ncn1` the Potency was 79.4 µM (active). `CN1CCN(Cc2c(C(=O)N3CCc4ccccc4C3)nc3ccc(Cl)cn23)CC1` was tested, and the largest response in the series, negative = inhibition was -5.24%. For `c1ccc(COc2nsnc2N2CCOCC2)cc1`, the Potency was 28.2 µM (active). `Cc1ccc2nc(Nc3ncc4c(n3)CC(C)(C)CC4=O)nc(C)c2c1` showed a largest response in the series, negative = inhibition of 4.59%. `c1coc(CNc2ncnc3ccccc23)c1` was tested, and the largest response in the series, negative = inhibition was 8.96%. Work on `Cc1cc(C)n(-c2ccc(Cl)c(C(=O)O)n2)n1` yielded a largest response in the series, negative = inhibition of -14.9%. Work on `CCCCN(C)CCCNC(=O)c1cc(-c2cccs2)nc2ccccc12` yielded a largest response in the series, negative = inhibition of -6.84%. For `CCc1ccc2c(c1)C(c1ccc([N+](=O)[O-])cc1)=NNC(c1ccccc1)=N2`, the largest response in the series, negative = inhibition was -18%. In the case of `O=C1CSC(c2ccc(Cl)cc2)N1` (configuration not stated), the Potency is reported as 79.4 µM (active). With `C=CCn1c(SCC(=O)NCC2CCCO2)nc2sc(C)c(C)c2c1=O` (configuration not stated) the largest response in the series, negative = inhibition was 13.7%. In the case of `Nn1c(SCC(=O)Nc2nccs2)nncc1=O`, the Potency is reported as 22.4 µM (active). `O=C(COc1ccccc1)Nc1ccc(C(=O)N2CCCC2)cc1` was tested, and the largest response in the series, negative = inhibition was 22.7%. With `C/C=C(/C)C(=O)Nc1cccc(C2=NOC3(C2)C[C@@H](C(N)=O)N(C(=O)C2(C)CC2)C3)c1` (some centres not stated) the largest response in the series, negative = inhibition was -3.68%. `CC(=O)NC(C)c1nc2ccccc2n1Cc1ccccc1F` (configuration not stated) gave a largest response in the series, negative = inhibition of 11%. `CCCN1CCC(=O)N(C(CSc2ccc(OC)cc2)Cc2ccccc2)CC1` (configuration not stated) gave a largest response in the series, negative = inhibition of -7.33%. With `COc1ccc(-c2cc(=O)oc3cc(OCC(=O)N[C@@H](Cc4c[nH]c5ccccc45)C(=O)O)ccc23)cc1` the largest response in the series, negative = inhibition was -17.5%. Compound `COc1ccc(-c2onc3ccc(C(C)=O)cc23)cc1` has a largest response in the series, negative = inhibition of 15.7%. For `CCOc1cc(C(=S)N2CCOCC2)ccc1O`, the Potency was 14.1 µM (active). With `CN(c1ccccc1)c1ccc(/C=c2\s/c(=C(/C#N)C(=O)C(C)(C)C)n(Cc3ccco3)c2=O)cc1` the largest response in the series, negative = inhibition was -21.7%. In the case of `CCc1ccc(-c2nn(-c3ccccc3)cc2CSC(=N)N)cc1`, the Potency is reported as 39.8 µM (active). In the case of `COC(=O)C1=C(C(=O)OC)C(c2cc([N+](=O)[O-])ccc2O)c2sc(=O)[nH]c2S1` (configuration not stated), the Potency is reported as 44.7 µM (active). `CCOC(=O)N1CCN(C(c2cccnc2)c2ccc3cccnc3c2O)CC1` (configuration not stated) was tested, and the Potency was 20 µM (active). `CCn1cc(S(=O)(=O)c2cccc(C)c2)c(=O)c2cc(F)c(N3CCN(C)CC3)cc21` showed a largest response in the series, negative = inhibition of 4.71%. With `COc1ccc(Cn2c(=S)[nH]c3cc(C(=O)N4CCCCC4)ccc3c2=O)cc1` the largest response in the series, negative = inhibition was -3.09%. In the case of `CC1=C(C(=O)Nc2ccccc2)C(c2cccs2)C(C#N)=C(SCC#N)N1` (configuration not stated), the Potency is reported as 39.8 µM (active). With `CCn1c(C)c(C)c2cc(C(=O)N3CCN(c4cccc(C)c4C)CC3)ccc21` the largest response in the series, negative = inhibition was -24.3%. With `Cn1c(=O)n(Cc2ccco2)c(=N)c2c3c(sc21)CCCC3` the largest response in the series, negative = inhibition was -9.41%. For `COc1ccc(/C(C)=N\NC(=O)c2ccc(-c3ccccc3)cc2)c(F)c1`, the largest response in the series, negative = inhibition was 12.8%. With `Cc1ccc(OCC(=O)Nc2ccc(NC(=O)c3cccs3)cc2)c(C)c1` the largest response in the series, negative = inhibition was 29.1%. Compound `CCN(CC)c1ccc(NC(=O)CCc2nnc3ccc(N4CCCCC4)nn23)c(C)c1` has a largest response in the series, negative = inhibition of 2.26%. With `O=C1Nc2ccccc2C12Nc1ccccc1S2` (configuration not stated) the Potency was 20 µM (active). `Cc1cc([N+](=O)[O-])ccc1NC(=O)c1ccc(NC(=O)C(C)C)cc1` showed a largest response in the series, negative = inhibition of 6.44%.
